The text below walks through data of the supplement of paper PMC7866885, “A novel bicyclic 2,4-diaminopyrimidine inhibitor of Streptococcus suis dihydrofolate reductase” (PeerJ, 2021).

± gives the standard deviation.

The experiment relates to Streptococcus suis P1/7. Briefly: percent growth relative to DMSO control; higher = less growth inhibition. The following applies: 10 µM; incubation time 18 h. The method, then:
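CLSI broth microdilution: 5x10^4 CFU of Streptococcus suis (strain P1/7 or HE06) incubated with 10 µM Pathogen Box compound in cation-adjusted Mueller Hinton broth, 37 °C, 5% CO2, 18 h. Growth read as OD600 and expressed as percent of the DMSO-treated control (100%); mean ± SD of three independent experiments.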
As for `Clc1cccc(C(c2ccc(CN3CCNCC3)cc2)n2ccnc2)c1` (stereo not given), the percent growth came out at 76.7 ± 5.8%.

Consider `NS(=O)(=O)c1cncc(-c2ccc3nccc(-c4cn[nH]c4)c3n2)c1`, for which the percent growth was found to be 77.6 ± 23%.

Take `Cc1cc(C)c2cc(C(=O)NC3CCCCCCC3)[nH]c2c1`: the percent growth stood at 90.1 ± 32%.

`CNC(=O)C1Cc2c([nH]c3cc(Cl)ccc23)C2(CCN(CCc3ccccc3)CC2)N1` (stereo not given): the percent growth worked out at 77.4 ± 9%.

Consider `Cc1nn(C(=O)Nc2cccc(C(F)(F)F)c2)c(C)c1Sc1ncccn1`, for which the percent growth was -0.122 ± 0.21%.

For the molecule `CC(=O)NC[C@@H]1CN(c2ccc(N3CCOCC3)c(F)c2)C(=O)O1`, the percent growth is 3.05 ± 1.6%.

Take `NC(CC(=O)c1ccc(Cl)cc1Cl)C(Cl)(Cl)Cl` (stereo not given): the percent growth was determined as 23.2 ± 36%.

As to `COc1cccc(-c2cc3c(Nc4cccnc4)nccc3[nH]2)c1`, the percent growth stood at 83.9 ± 23%.

With `CCCn1c(CNc2ccccc2O)nc2ccccc21`, the percent growth was found to be 82.1 ± 38%.

Take `CC1(C)Cc2c(c(N3CCOCC3)nc3snc(Br)c23)CO1`: the percent growth was found to be 82.2 ± 20%.

With `CN1CCCC1CCO[C@](C)(c1ccccc1)c1ccc(Cl)cc1` (stereo not given in full), the percent growth is 78.1 ± 43%.

Take `Cc1nc(-c2ccccn2)nc(NCCc2ccc(S(C)(=O)=O)cc2)c1Cl`: the percent growth was 73.3 ± 11%.

As to `Cc1nc(-c2ccccn2)nc(N2CCC(Cc3ccccc3)C2)c1Cl` (stereo not given), the percent growth was -0.158 ± 0.27%.

As for `NC(=O)c1cc(Br)ccc1OCCOc1ccccc1`, the percent growth came to 73.4 ± 29%.

Take `CCc1nc2ccc(Cl)cn2c1C(=O)NCc1ccc(N2CCC(c3ccc(OC(F)(F)F)cc3)CC2)cc1`: the percent growth came to 111 ± 65%.

With `O=C(Nc1ccccc1)c1ccc(-c2cc3ccncc3cc2OC2CCNCC2)s1`, the percent growth was determined as 72.3 ± 8.4%.

As for `O=C(NCc1ccco1)N1CCN(Cc2ccc(Cl)s2)CC1`, the percent growth came to 91.1 ± 21%.

As for `OCc1ccc(-c2cncc(Nc3cccc(Cl)c3)c2)cc1`, the percent growth was 69.8 ± 33%.

With `O=C(c1[nH]nc2c1CCCC2)N1CCN(Cc2ccc3c(c2)OCO3)CC1`, the percent growth came out at 99.9 ± 45%.

`CNC(=O)CNc1nc(-c2ccccn2)nc2scc(-c3ccccc3)c12`: the percent growth came out at 43 ± 38%.

With `COc1ccc(OC(C)C(=O)Nc2ccc(Cl)cc2C)cc1` (stereo not given), the percent growth was determined as 82.7 ± 6.3%.

As for `C[C@@H]1[C@H](O)[C@@H](C)/C=C/C=C/C=C/C=C/C=C/C=C/C=C/[C@H](O[C@@H]2O[C@H](C)[C@@H](O)[C@H](N)[C@@H]2O)C[C@@H]2O[C@](O)(C[C@@H](O)C[C@@H](O)[C@H](O)CC[C@@H](O)C[C@@H](O)CC(=O)O[C@H]1C)C[C@H](O)[C@H]2C(=O)O`, the percent growth is 92.3 ± 14%.

With `CCOc1ccccc1C(=O)Nc1cccc(-c2nc3ncccn3c2C)c1`, the percent growth was 71.6 ± 8.8%.

Take `NCCCC(N)(C(=O)O)C(F)F` (stereo not given): the percent growth was 90.1 ± 16%.

Turning to `Cc1nc(-c2ccccn2)nc(N(C)CCc2ccccc2)c1Cl`, the percent growth was -0.0636 ± 0.11%.

Turning to `Cc1ccc(S(=O)(=O)N2CCN(C(=O)c3cc(-c4ccccc4)[nH]n3)CC2)cc1`, the percent growth was found to be 83.1 ± 19%.

Consider `COc1cccc(OCC(=O)c2ccc(Br)cc2)c1`, for which the percent growth was 81.9 ± 9.6%.

In the case of `CC(C)(C)OC(=O)N1CCN(c2nccc(-c3ccc(-c4ccc(Cl)cc4)s3)n2)CC1`, the percent growth stood at 129 ± 42%.

As for `Cc1noc(C)c1C(=O)N1CCCC(c2[nH]c3c(C)cccc3c2-c2ccncc2)C1` (stereo not given), the percent growth amounted to 90.5 ± 20%.

As for `COC(=O)c1c(NC(=O)c2c(F)c(F)c(F)c(F)c2F)sc2c1CCCCC2`, the percent growth is 85.2 ± 3%.

As for `c1ccc(Oc2ccc(-c3cc(N4CCOCC4)[nH]n3)cc2)cc1`, the percent growth was found to be 61.7 ± 32%.

On to `Nc1ccc2ncnc(Nc3ccc(OCc4cccc(F)c4)c(Cl)c3)c2c1`, for which the percent growth was 81.2 ± 18%.

As for `O=S(=O)(c1ccc(Cl)cc1)N1CCN(C(=S)NCc2ccco2)CC1`, the percent growth came to 92.6 ± 17%.

As for `O=C(Nc1ccccc1-c1nc2c(C(=O)O)cccc2o1)c1ccccc1`, the percent growth amounted to 68.3 ± 5.7%.

As to `CCC(=O)Nc1ccccc1C(=O)Nc1ccccn1`, the percent growth came to 103 ± 41%.

Take `O=C(Nc1ccc2c(c1)B(O)OC2)c1ccccc1C(F)(F)F`: the percent growth turned out to be 88 ± 14%.

For the molecule `CC(C)(C)n1nc(-c2ccccc2)c2c(N)ncnc21`, the percent growth was 84.5 ± 20%.

With `CCC(C)NC(=O)c1ccc(NC(=O)C2(c3ccccc3)CCCC2)cc1` (stereo not given), the percent growth turned out to be 78.1 ± 25%.

With `CC[C@H](CO)NCCN[C@H](CC)CO`, the percent growth stood at 77 ± 21%.

Take `Cc1nn(C)cc1C(C)Nc1nncc(-c2ccc(C(F)(F)F)cc2)n1` (stereo not given): the percent growth came out at 103 ± 32%.
